Screening results (PubChem)
RORg inh: inhibitors of mouse ROR gamma transcriptional activity; Drosophila S2 Gal4-RORgamma UAS-luciferase reporter, 20 h; P51450; AID 2551; 5.4% of 310,000 active; Potency, µM (doses to about 53.6 µM), usual class: inhibitors; further: nearly all actives have a fitted effect of over 60% in size
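ROR gamma transcriptional activity was tracked as Gal4-UAS luciferase output in stably transfected Drosophila Schneider cells, with compound added 1 hr before 700 uM copper sulfate induction and a 20 hr ambient-temperature incubation.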
Six1-Eya2 inh: inhibitors of human Six1/Eya2 interaction. AlphaScreen GST-Six1/His-Eya2 binding, biochemical; active compounds read low. activity change, % (concentration not given with the values). 0.56% of 360,000 active; in the data active means activity change below about -65%; inconclusive means mostly about -30% to -63%
Target sequence (O00167 whole entry, looked up): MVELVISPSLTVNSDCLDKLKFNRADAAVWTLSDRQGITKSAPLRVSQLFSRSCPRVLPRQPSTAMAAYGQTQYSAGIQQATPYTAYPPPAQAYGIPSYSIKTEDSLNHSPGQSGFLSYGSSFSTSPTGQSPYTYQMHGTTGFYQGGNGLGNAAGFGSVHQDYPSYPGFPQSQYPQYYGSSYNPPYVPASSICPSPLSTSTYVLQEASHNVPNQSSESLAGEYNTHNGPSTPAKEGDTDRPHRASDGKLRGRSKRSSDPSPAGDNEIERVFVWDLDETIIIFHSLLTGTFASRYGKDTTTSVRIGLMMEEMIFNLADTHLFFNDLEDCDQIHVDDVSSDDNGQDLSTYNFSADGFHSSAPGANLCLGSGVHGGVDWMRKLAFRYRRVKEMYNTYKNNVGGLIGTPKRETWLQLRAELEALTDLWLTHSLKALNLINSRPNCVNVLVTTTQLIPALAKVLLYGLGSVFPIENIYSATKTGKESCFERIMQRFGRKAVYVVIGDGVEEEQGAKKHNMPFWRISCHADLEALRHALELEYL
Target sequence (Q15475 whole entry, looked up): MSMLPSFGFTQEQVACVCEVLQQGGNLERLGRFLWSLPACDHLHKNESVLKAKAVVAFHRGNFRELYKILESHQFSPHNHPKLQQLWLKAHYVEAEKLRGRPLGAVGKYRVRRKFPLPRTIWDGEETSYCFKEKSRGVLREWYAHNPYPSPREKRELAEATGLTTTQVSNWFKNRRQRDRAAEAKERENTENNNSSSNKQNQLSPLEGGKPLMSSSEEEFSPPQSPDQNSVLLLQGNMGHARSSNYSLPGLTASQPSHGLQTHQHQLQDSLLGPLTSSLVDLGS
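Homogeneous AlphaScreen proximity assay pairing GST-Six1 with His-tagged Eya2 (added as 5X mix: 250 nM and 500 nM) in 50 mM Tris pH 8.0, 300 mM NaCl, 1 mM TCEP. Glutathione donor and nickel acceptor beads; 1 h, 37 °C, dark.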
CtBP-E1A blk: blocks the CtBP interaction with E1A. AlphaScreen GST-E1A/His-CtBP binding, 1536-well; active compounds read low. activity change, % (test concentration not listed). 0.49% of 340,000 active. AID 651724; in the data active means activity change below about -65%; inconclusive means mostly about -30% to -63%
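Homogeneous bead-based format: GST-tagged E1A captured on glutathione donor beads, His-tagged CtBP on nickel acceptor beads; compounds precede bead addition by 2 h at 37 °C.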
Gal4-VP16 FLuc: Gal4-VP16 reporter inhibition counter-screen. 3.5% of 310,000 active. Potency, µM (doses to about 53.6 µM), hits mostly inhibitors. Drosophila S2 Gal4-VP16 UAS-luciferase, luminescence, 20 h. AID 2546;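 further: Gal4-VP16 expression switched on by copper sulfate through the metallothionein promoter; nearly all actives have a fitted effect of over 50% in size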
p53 reactivation: mutant p53 re-activation in reporter cells; H1299 p53-A138V BP100-luciferase reporter, luminescence, 24 h; Potency, µM (highest dose often 92.2 µM), hits mostly activators; 0.063% of 320,000 active; further: nearly all actives have a fitted effect of over 45% in size
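p53-null H1299 cells stably carrying temperature-sensitive p53-A138V and a BP100-luciferase reporter were pinned with compounds (4-point, 1:5 series) and held 24 hrs at 37 deg C. Luminescence was read 10 min after detection reagent.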
Numbers stand for hits; n = inactive; u = inconclusive; x = no result given; [ ] = dose if it differs, or a comment. Rows were chosen to be rich in hits. Some 5.4% of all compounds tested hit in one or more screens of this group. Unless noted, the call rests on the fitted dose curve; in most records, active means well fitted curve in the direction sought with a large enough effect; inconclusive means small, poorly fitted or top-dose-only effect, or another doubt; inactive means no such curve, though single readings can be large; an effect the other way counts as inactive or inconclusive.

SMILES | RORg inh | Six1-Eya2 inh | CtBP-E1A blk | Gal4-VP16 FLuc | p53 reactivation
CCNC(=S)Nc1ccc(Cl)cc1Cl | 11.2µM | n | n | n | n
S=c1[nH]nc(COc2ccccc2)n1/N=C/c1ccccn1 | u | n | n | n | n
COc1ccc(C(=O)OCC(=O)c2ccc(C3CCCCC3)cc2)cc1 | n | n | n | n[0.365 µM] | n
CCC(C)n1c(/C=C/c2ccccc2)nc2ccccc21 (stereo not drawn) | 10µM | n | n | 13µM | n
Cc1ccc(-c2n[nH]c(=S)n2/N=C/c2ccc(C(=O)O)cc2)cc1 | n | n | n | n | n
c1ccc(CNc2ncncc2-c2ccoc2)cc1 | n | x | x | n | x
COc1cccc(OC)c1C(=O)Nc1sc2c(c1C(N)=O)CCN(Cc1ccccc1)C2 | n | n | n | n | x
CC(=O)/C(N)=N/Nc1cccc(Cl)c1 | n | n | n | n | n
O=C(CSc1nc2ccccc2n1CCc1ccccc1)N1CCOCC1 | n | n | n | n | n
NC(=S)N/N=C/c1ccc(OC(=O)c2cccnc2)cc1 | n | n | n | n | n
O=C(NC1CCCCCC1)C(=S)NCCc1ccccc1 | n | n | n | n | n
CC(C)(C)S(=O)N1Cc2cc(C(=O)NCC(F)(F)F)nc(-c3cccc(-c4cccc(F)c4)c3)c2[C@H]1CCO (stereo partly drawn) | x | n | n | x | x
COc1cc(NC(=S)NCCO)c(OC)cc1Cl | n | n | n | n | n
CCOC(=O)C(Cc1ccccc1)(Cc1ccccc1)C(C)=O | n | n | n | n | n
CNC(=S)NNC(=O)c1sc2cc(C(F)(F)F)cnc2c1-c1cccnc1 | 18µM | n | n | n | n
CCOC(=O)c1sc(NCc2ccco2)c(-c2nc3ccccc3s2)c1N | n | n | n | n | u
CC(C)C(=O)NC(c1ccco1)c1ccc2cccnc2c1O (stereo not drawn) | 2.8µM | -93 | -91 | 5µM | u
COc1ccc(Cc2n[nH]c(=S)n2-c2cc(C)ccc2C)cc1OC | x | n | n | x | x
COc1ccc(NC(=S)N2CCC(Cc3ccccc3)CC2)cc1 | 8.9µM | n | n | u | n
COc1ccc2cc(CN(CC3CCCO3)S(=O)(=O)c3ccccc3Cl)c(=O)[nH]c2c1 (stereo not drawn) | n | n | n | n | n
Cc1ccc2nc(-c3ccccc3)c(CN3CCN(c4ccccc4F)CC3)n2c1 | 8.91µM | n | x | u | n
Cc1ccccc1N=C1NN=C(c2ccccc2F)CS1 | n | n | u | u | 12.6µM
CCc1ccc(NC(=S)N(CCN2CCOCC2)Cc2ccccc2F)cc1 | 14µM | n | n | u | n
COc1ccc(-n2c(-c3ccc(Br)cc3)c[n+]3c2SC(C)C3)cc1 (stereo not drawn) | n | n | n | n | n
O=[N+]([O-])c1ccc2c(c1)C(O)n1nc(-c3ccc(Cl)cc3Cl)nc1S2 (stereo not drawn) | 11µM | n | n | u | n
SMILES | RORg inh | Six1-Eya2 inh | CtBP-E1A blk | Gal4-VP16 FLuc | p53 reactivation
CC1=NNC(=O)C1CC(=O)N/N=C/C(Br)=C/c1ccccc1 (stereo not drawn) | n | n | x | n | n
Cc1cccc(C)c1NC(=S)NC(=O)c1ccccc1F | 4.5µM | n | n | 6.3µM | n
CCC(CC)CN1CCC(CN2C(=S)NC[C@@H]2CC(C)C)CC1 | x | n | n | x | x
Cc1ccc(C)c(-n2c(-c3csc(C)c3C)n[nH]c2=S)c1 | u | n | n | 5µM | n
CCn1cc(Cl)c(C(=O)Nc2nc3ccccc3n2CCN2CCCCC2)n1 | 10µM | n | n | 8.91µM | n
CC(=NNC(=S)Nc1cccc(C)c1)c1ccccn1 | x | -81 | n | x | x
Fc1ccc2nc(Nc3nc4cc5c(cc4s3)OCO5)sc2c1 | 8.91µM | n | n | u | u
CC(C)c1nc(SCC(=O)c2ccc(F)cc2)c2ccccc2n1 | 5.6µM | n | n | u | n
COCCN(C(=S)Nc1cccc(C)c1C)C(C)c1ccco1 (stereo not drawn) | 11.2µM | n | n | u | n
Cc1cnc(C(=O)Nc2ccccc2-c2ccc(C)o2)cn1 | 7.1µM | u | n | u | n
CCOC(=O)C1=C(C)N(C)C(=O)NC1c1ccccc1OC (stereo not drawn) | n[0.365 µM] | n | n | x | n
O=C(NCCN1CCCCC1)Nc1cccc(C(F)(F)F)c1 | n | n | n | n | u
Cc1ccc(NC(=O)c2ccc(=O)[nH]n2)cc1S(=O)(=O)Nc1ccccc1Cl | x | n | x | x | u
COC(=O)c1cc(OC)c(OC)cc1N1C(=O)CCCC1=O | n | n | x | n | n
CC(C)C[C@H](N)C(=O)N[C@H](C(=O)N[C@@H](CCCN=C(N)N)C(=O)N[C@H](CS)C(=O)NCC(=O)N[C@@H](CCCCN)C(=O)N[C@@H](Cc1cnc[nH]1)C(=O)N[C@@H](CO)C(=O)N[C@@H](CCCN=C(N)N)C(=O)O)C(C)C | n | x | x | n | x
C/C(=N\NC(=O)C(C)n1nc(C)c([N+](=O)[O-])c1C)c1ccccc1O (stereo not drawn) | 0.141µM | n | n | 0.178µM | n
Cc1cccc(C)c1N=C1NN=C(c2ccccc2F)CS1 | 7.94µM | n | n | 10µM | n
O=C(CSc1nc2ccccc2s1)NNC(=S)Nc1ccccc1 | 1µM | n | n | 4.47µM | n
NS(=O)(=O)c1ccc(CCNCc2cc(Br)ccc2OCc2ccccc2F)cc1 | n | n | n | 13µM | n
O=S(=O)(c1ccc(Cl)c(NC(=S)N/N=C/c2c(F)cccc2F)c1)N1CCOCC1 | 2µM | n | n | 1.8µM | n
CCCCNc1nc(C)nc2c1nc(-c1ccccc1)n2CC(C)(C)CN(C)C | n | x | x | n | x
